Screening data as filed in PubChem.
HUVEC tox TNFa: toxic to HUVEC cells under TNF alpha stimulation; HUVEC TNFalpha-stimulated, Hoechst cell count, imaging; cell count reduction, % at 2 µM; actives 0.17% (n = 93,000);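 active means cell count reduction exceeding the screen mean by over 5 SD, scaled to untreated wells per plate, cut at about 78% in these data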;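 further: cells counted after 24 h of TNF alpha exposure following the 1 h pretreatment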
VCAM1 TNFa inh: reduces TNF alpha induced VCAM1 expression in HUVEC; actives 0.48% (n = 95,000); inhibition, % at 2 µM; HUVEC TNFa-induced VCAM-1 immunofluorescence, high-content imaging;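 active means inhibition above the batch mean plus 3 SD, with images confirmed as a hit by eye, cut at about 37% in these data; inconclusive means inhibition above that limit but hit not confirmed in images; inactive means inhibition not above that limit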;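 further: 0% = TNF-stimulated DMSO wells and 100% = unstimulated control wells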
cytoskel mod: modifiers of cytoskeleton assembly; HUVEC TNFa F-actin phalloidin imaging, high content; inhibition, % at 2 µM; actives 0.18% (n = 91,000); AID 836;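 active means inhibition above the batch mean plus 3 SD and confirmed as a hit by visual image inspection, cut at about 30% in these data, passing the limit was not always enough; inconclusive means above the inhibition threshold but rejected on visual inspection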
E-sel TNF inh: blocks E-selectin expression induced by TNF alpha | actives 0.71% (n = 120,000) | inhibition, % at 2 µM | HUVEC TNFa-induced E-selectin immunofluorescence, high content;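 active means inhibition above the batch mean plus 3 SD, and confirmed as a hit on visual image review, cut at about 43% in these data; inconclusive means passes the inhibition cutoff but fails visual image review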;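 further: 0% = TNF-stimulated DMSO wells and 100% = unstimulated control wells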
* marks the source's active call; other numbers are inactive results; ? = inconclusive; / = not tested or not shown. In the library only some 1.2% were active in any assay of this set; here they are far more common.

SMILES | HUVEC tox TNFa | VCAM1 TNFa inh | cytoskel mod | E-sel TNF inh
Cn1c(CCNC(=O)c2ccco2)nc2cc(NC(=O)C3CCCCC3)ccc21 | 0.0 | -3.0 | 1.8 | -31.5
CC(Cl)C(=O)NNC(=O)CNS(=O)(=O)c1ccccc1 (stereo unspecified) | / | / | / | -1.8
Fc1ccc(C2CC(c3ccccc3)n3ncnc3N2)cc1 (stereo unspecified) | -9.5 | 15.8 | 2.0 | -14.9
Oc1ccccc1C1=Nc2ncnn2C(c2ccccc2)C1 (stereo unspecified) | / | / | / | 96.5*
CCCCOc1ccc(/C=C/C(=O)OCC(=O)NC(=O)NCC(C)C)cc1OCC | / | / | / | 83.5*
CC(=O)c1ccc(NC(=S)N2CCC(O)CC2)cc1 | / | / | / | -14.6
CCCCOc1ccc2ccccc2c1C=O | -19.8 | 7.3 | 8.8 | 52.0*
CCOC(=O)c1cn2c3c(c(F)c(F)cc3c1=O)SC(N1CCOCC1)=N2 | -8.7 | -8.5 | -9.8 | -3.5
Cc1ccccc1-n1ncc2c([N+](=O)[O-])cc([N+](=O)[O-])cc21 | -14.6 | 0.8 | -4.5 | -13.7
CCC1=NC(c2ccccc2Cl)N(O)C1(C)C (stereo unspecified) | 70.5 | 58.7* | -9.0 | 9.8
COc1ccc(Nc2cc(C(=O)NCCCN3CCN(C)CC3)c3ccccc3n2)cc1OC | / | / | / | 1.9
CC1=C(C#N)C(Nc2cccc(C)n2)(C(F)(F)F)C(=O)N1 (stereo unspecified) | 81.8* | 90.9* | -28.9 | /
CC(C)CN(C(=O)COC(=O)CCc1c[nH]c2ccccc12)C1CCS(=O)(=O)C1 (stereo unspecified) | 71.4 | 29.4 | 38.9* | -21.7
NC(=O)c1cc(N2C(=O)C=CC2=O)ccc1Cl | 0.3 | 0.6 | 1.7 | 50.9*
CC(C)CN(C(=O)COC(=O)Cc1c[nH]c2ccccc12)C1CCS(=O)(=O)C1 (stereo unspecified) | -25.0 | -4.0 | 40.8 | /
CCC(C(=O)NCc1ccccc1OC)c1ccccc1 (stereo unspecified) | / | / | / | 4.0
CCOC(=O)c1ccc(NC(=O)CN2C(=O)CCC2=O)cc1 | 3.1 | 17.5 | 10.5 | 24.9
CCOC(=O)c1c(N/N=C/c2ccncc2)n[nH]c1C | / | / | / | 26.6
CC(=O)Oc1ccc2c(c1)cc(C)n2C | -12.6 | 3.8 | 8.6 | -13.1
O=C(Cc1cccs1)NNC(=S)NC(=O)c1ccc(F)c(F)c1 | / | / | / | 76.1*
C/C=C/COC(=O)c1[nH]c2c(c1C)C(=O)CC(c1ccco1)C2 (stereo unspecified) | 64.1 | 51.2* | -4.3 | /
CCc1ccc2c(c1)C1(SC(NC(C)=O)=NN1C(C)=O)C(=O)N2CC (stereo unspecified) | / | / | / | -20.2
Cc1ccc(S(=O)(=O)N(C)CCCC(=O)Nc2cc(C)ccc2C)cc1 | / | / | / | 97.4*
Oc1ccccc1Nc1nc(NCC2CCCO2)c2ccccc2n1 (stereo unspecified) | -20.3 | -11.1 | 6.2 | 65.0*
C=CCNC(=O)c1c(-c2c(F)cccc2Cl)noc1C | -58.6 | -5.2 | / | 21.5
SMILES | HUVEC tox TNFa | VCAM1 TNFa inh | cytoskel mod | E-sel TNF inh
Cc1ccc(N(CN2CCCC2=O)C(=O)c2ccc(OC(C)C)cc2)cc1 | 79.4* | 62.2 | -10.5 | 1.6
Cc1cc([N+](=O)[O-])nn1CCCC(=O)Nc1sc2c(c1C(N)=O)CCC(C)C2 (stereo unspecified) | / | / | / | 84.2*
Cc1ccc2nc3cc([N+](=O)[O-])cc([N+](=O)[O-])c3cc2c1 | / | / | / | 99.3*
COc1ccccc1N(Cc1ccccc1)S(=O)(=O)c1cccc(C(=O)Nc2ccc(C(C)=O)cc2)c1 | / | / | / | 65.3*
O=C(O)C1C2C=CC(O2)C1C(=O)Nc1ccc(S(=O)(=O)Nc2ccccc2)cc1 (stereo unspecified) | -16.1 | 14.5 | 38.4* | 21.4
O=c1n(Cc2ccccc2F)c2ccccc2n1Cc1ccccc1F | -12.7 | -13.5 | 31.3* | -4.4
CCOc1ccccc1NC(=O)/C=C/c1ccccc1[N+](=O)[O-] | / | / | / | 8.5
Cc1ccc(C(=O)OCn2ncc(Cl)c(Cl)c2=O)cc1 | 4.7 | 36.2* | -24.4 | 99.7*
COc1cccc(=O)c2c(C)n(C)c(C)c12 | -34.0 | 0.7 | -10.3 | -2.4
CCN(CC(=O)NCc1ccccn1)S(=O)(=O)c1ccc(Cl)cc1 | 78.6* | 16.6 | 6.4 | -1.9
COc1ccc(-n2c(C)cc(C(=O)COc3ccc(C)nc3[N+](=O)[O-])c2C)cc1 | / | / | / | 62.0*
O=C(O)C1C2C=CC(O2)C1C(=O)Nc1ccc(S(=O)(=O)N2CCc3ccccc32)cc1 (stereo unspecified) | 0.4 | 13.8 | 1.8 | 12.3
CC(C)(C)NC(=O)C1N(c2cccnc2)C(=O)C2C(C(=O)Nc3ccccc3F)C3(C)C=CC21O3 (stereo unspecified) | -10.1 | -4.3 | 72.5* | -14.5
O=C(CS(=O)c1ccc(C(F)(F)F)cc1[N+](=O)[O-])Oc1ccc(Cl)cc1 (stereo unspecified) | 13.4 | 72.5* | 27.0 | 33.2
COC(=O)c1ccccc1NS(=O)(=O)c1ccc2c3c(cccc13)C(=O)N2 | 10.7 | -19.0 | -5.7 | 74.0*
O=C(NC(Cc1c[nH]c2ccccc12)C(=O)O)c1ccco1 (stereo unspecified) | 100.0* | ? | ? | 7.4
COc1ccc(N2C(=O)CC(Nc3ccc(C)cc3)C2=O)cc1 (stereo unspecified) | -3.0 | 3.8 | -6.0 | 25.3
c1ccc(-c2cnn3c(-c4ccccc4)c(-c4ccccc4)nc3n2)cc1 | / | / | / | -2.5
O=C(c1ccco1)N(Cc1ccc([N+](=O)[O-])cc1)c1ccc(Br)cc1 | 7.8 | -28.0 | 7.2 | -21.8
Cc1c(Cl)cccc1N(CC(=O)NC1CCCCC1)S(C)(=O)=O | / | / | / | -46.4
COc1ccc(N2C(=O)CC(NC3CCCCNC3=O)C2=O)cc1 (stereo unspecified) | -46.7 | 11.3 | 34.9* | -5.3
O=C(NCCc1ccccc1)C1CCC(CNS(=O)(=O)c2cccs2)CC1 (stereo unspecified) | / | / | / | 13.9
c1cc2c(cc1CN1CCOCC1)OCO2 | 3.0 | -4.1 | -7.6 | 19.6
Fc1ccc(CNc2nc(-c3ccccc3)nc3ccccc23)cc1 | / | / | / | 99.8*
O=S(=O)(c1ccc2c(c1)C(=NO)c1cc(S(=O)(=O)N3CCCCC3)ccc1-2)N1CCCCC1 | 90.3* | 99.8* | 59.6* | 5.7
SMILES | HUVEC tox TNFa | VCAM1 TNFa inh | cytoskel mod | E-sel TNF inh
COc1cccc(=O)c2c(C)n(-c3cc(C)cc(C)c3)c(C)c12 | -26.8 | -18.7 | -9.0 | 67.4*
Cc1nn(-c2ccccc2)c(Cl)c1CN(C(=O)CCl)c1cccc2ccccc12 | / | / | / | 95.8*
O=C(CN1CCN(S(=O)(=O)c2ccccc2)CC1)Nc1ccc2c(c1)CCC2 | / | / | / | 9.7
CC1=Nc2ccccc2/C1=C/c1c(N)n2c(S(=O)(=O)CC(C)C)nsc2nc1=O | / | / | / | 95.9*
COc1ccccc1CCc1nnc(CCC(=O)NC(C)Cn2nc(C)cc2C)o1 (stereo unspecified) | / | / | / | -3.0
COc1ccc(C(=O)NCC(C)C)c(OC)c1 | -12.3 | -4.6 | -16.1 | 91.1*
CC1CCN(S(=O)(=O)c2ccc3c(c2)C(=NO)c2cc(S(=O)(=O)N4CCC(C)CC4)ccc2-3)CC1 | -6.9 | 9.9 | -29.4 | /
COc1ccc(-c2nnc(SCC(=O)N3CCCC3)o2)cc1OC | / | / | / | 4.0
